CYP2C9 inh = inhibitors of human CYP2C9. P11712. CYP2C9 Supersomes, luciferin-H conversion, luminescence. inhibition, % at 5 µM. 96,000 compounds, 20% hits;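 active = blocking of liver enzyme CYP2C9 beyond about 50% at 5 µM, limit read from the data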
Target sequence (P11712 whole entry, looked up): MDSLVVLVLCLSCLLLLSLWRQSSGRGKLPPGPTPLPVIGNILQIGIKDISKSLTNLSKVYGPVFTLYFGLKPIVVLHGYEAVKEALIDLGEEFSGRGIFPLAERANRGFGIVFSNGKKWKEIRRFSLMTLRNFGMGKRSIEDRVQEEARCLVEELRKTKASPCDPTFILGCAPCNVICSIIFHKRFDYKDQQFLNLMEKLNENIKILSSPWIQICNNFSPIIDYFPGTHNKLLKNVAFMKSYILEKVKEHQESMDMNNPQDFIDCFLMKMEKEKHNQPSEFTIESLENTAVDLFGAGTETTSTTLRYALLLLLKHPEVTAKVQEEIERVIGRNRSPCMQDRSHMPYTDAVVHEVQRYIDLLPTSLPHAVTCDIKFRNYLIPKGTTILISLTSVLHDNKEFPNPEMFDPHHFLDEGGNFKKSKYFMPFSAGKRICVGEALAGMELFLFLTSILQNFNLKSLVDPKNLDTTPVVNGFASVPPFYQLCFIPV
CYP2C19 activ = cytochrome P450 2C19 (human) activation. recombinant CYP2C19, luciferin-H EGE luminescence; stronger effect = higher value; 0 = fully inhibited enzyme, 1 = untreated enzyme. activation factor at 5 µM. 96,000 tested, under 10 active;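 active = activation factor of at least 2 at 5 µM in the primary screen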;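 note: 0 = wells with 2.5 mM tranylcypromine and 1 = vehicle-only wells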
CYP2C19 inh = human CYP2C19 inhibition; P33261; CYP2C19 Supersomes, luciferin-H EGE luminescence, 30 min; AID 778; 96,000 compounds, 21% hits; inhibition, % at 5 µM;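 active = CYP2C19 inhibition above a set limit at 5 µM in the primary screen, cut at about 50% in these data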;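 note: plate controls were negative control wells for no effect and 2.5 mM tranylcypromine positive control for full effect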
CYP2C9 activ = activators of human CYP2C9. P11712. recombinant CYP2C9, luciferin-H conversion, luminescence; stronger effect = higher value; factor 1 = untreated enzyme, 0 = blocked. activation factor at 5 µM. 96,000 compounds, 1.4% hits. AID 1024;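 active = activation factor of 2 or more for CYP2C9 at a 5 µM dose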;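 note: 0 = sulfaphenazole-blocked wells and 1 = vehicle-only wells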
Cav3 T inh = human Cav3.2 channel inhibition, primary screen; Cav3.2-expressing cells, Fluo-4 calcium fluorescence FDSS; stronger effect = lower value; B-score at 10 µM; 100,000 compounds, 4% hits;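 active = single-dose well whose peak fluorescence ratio is a statistical outlier from its plate by either plate-standardised score or position-corrected B-score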
An asterisk follows results filed as active; . = not tested or not shown. Sampled rows, rich in hits. Any-hit rate of the full collection: about 27%.

SMILES	CYP2C9 inh	CYP2C19 activ	CYP2C19 inh	CYP2C9 activ	Cav3 T inh
N#Cc1c(-c2ccc3c(c2)OCO3)ccn2nc(-c3cccc(C(F)(F)F)c3)nc12	9.6	0.6	37.8	0.9	-1.87
C=CCn1c(=O)c2ccccc2n2c(Sc3nnnn3-c3ccccc3)nnc12	22.5	0.9	9.4	0.8	2.46
O=C(CN1CCN(Cc2ccccc2Cl)C1=O)NC1CCCCCCC1	-6.7	0.3	71.5*	1.1	-3.64
Cc1nc(NC(=O)CSc2nc3cccnc3n2Cc2ccccc2)sc1C	58.7*	0.4	63.2*	0.4	-1.43
O=C(O)c1[nH]c2ccccc2c1NS(=O)(=O)Cc1ccccc1	26.7	1	4.7	0.7	0.00602
CC(C)[C@H](NC(=O)c1ccccc1)C(=O)OCC(=O)c1ccc2c(c1)NC(=O)CO2	40.2	0.5	52.3*	0.6	0.171
O=C(COc1ccc(-c2nnco2)cc1)N1CCN(S(=O)(=O)c2ccc3ccccc3c2)CC1	-6.9	0.7	28.7	1.1	-0.0187
CCCC(=O)Nc1ccc(NC(=O)c2ccccc2OC)cn1	-219.7	0.5	51.2*	3.2*	0.415
Cc1ccccc1OCC(=O)N/N=C/c1ccc(Sc2nc3ccccc3s2)o1	83.0*	0.3	74.1*	0.2	-6.85*
COc1ccc(O)c(-c2[nH]ncc2C(=O)c2ccccc2C)c1	86.9*	0.1	90.2*	0.1	0.493
N#CCSc1nnc(COc2cccc3ccccc23)n1-c1cccc(Cl)c1	-13.6	1.1	-5.1	1.1	0.773
COCCN(C(=O)CNC(=O)c1cccs1)C(C(=O)NC1CCCCC1)c1ccco1 (centres undefined)	-5.6	0.9	6.4	1.1	0.104
CC1CCCN(c2nc3c(c(=O)n(C)c(=O)n3C)n2CCSc2nc3ccccc3s2)C1 (centres undefined)	42.8	0.6	39.6	0.6	-6.92*
CCOC(=O)c1c(NC(=O)C(C)N2CCN(C(=O)c3ccco3)CC2)sc2c1CCCC2 (centres undefined)	100.3*	0.2	77.2*	0	.
COc1ccc(OC)c(C(=O)CSc2nccc(-c3ccc(Br)cc3)n2)c1	79.4*	0.9	10.8	0.2	-1.99
Cc1ccc(C(=O)N2CCCC2)cc1S(=O)(=O)Nc1ccccc1	31.3	0.6	37.1	0.7	-0.44
CC(C)Sc1nnc(Cn2c(=O)sc3ccccc32)n1-c1ccccc1	.	.	.	.	0.374
CCS(=O)(=O)Nc1ccc(NC(C)=O)cc1	-8.1	1.1	-12.5	1.1	0.00337
Cc1nnc(SCC(=O)Nc2ccc(S(=O)(=O)N3CCCCC3)cc2)s1	21.7	0.8	15.3	0.8	0.404
CCOC(=O)C1=C(C)Nc2nc(SC)nn2C1c1ccc(C(=O)OC)cc1 (centres undefined)	17.7	0.8	19.1	0.8	0.503
COc1cccc(N2C(=O)C(O)=C(C(C)=O)C2c2ccc(OC)c(OC)c2)c1 (centres undefined)	34.7	0.9	6.3	0.7	0.297
COc1ccc(C(=O)NCCn2ccc3ccccc32)cc1	-19.8	0.2	77.7*	1.2	-0.484
CC1(C)Cc2c(c(N3CCOCC3)nc3sc4c(NCc5ccco5)nnnc4c23)CS1	93.4*	0.4	61.4*	0.1	1.27
COc1ccc(-c2nnc3sc(COc4ccc(C)cc4)nn23)cc1	0.8	0.9	7.4	1	0.289
CN(C)CCCNC(=O)CC(c1ccccc1)c1ccccc1O (centres undefined)	-17.0	1.2	-18.4	1.2	.
SMILES	CYP2C9 inh	CYP2C19 activ	CYP2C19 inh	CYP2C9 activ	Cav3 T inh
O=C(N/N=C/c1ccc(OC(=O)c2cccs2)cc1)c1cccc(F)c1	12.3	1.1	-8.6	0.9	0.991
Cc1ccc(C(=O)c2cc([N+](=O)[O-])ccc2N2CCN(C)CC2)cc1	16.7	0.9	11.7	0.8	0.303
S=c1[nH]nc(COc2ccccc2)n1/N=C/c1ccc(Br)s1	11.7	0.6	44.9	0.9	.
COCCNc1nc(SCc2ccccc2)nc2sc3c(c12)CCC3	39.6	0.7	28.1	0.6	-4.45*
C/C(=C(\C#N)C(=O)NC1CCCCC1)N(C)C	0.0	0.8	21.8	1	0.166
COc1ccc(OC)c(N(CC(=O)N2CCC(C)CC2)S(=O)(=O)c2ccccc2)c1	52.1*	0.7	34.0	0.5	-0.0827
Cc1ccc(C(=O)C2C(=O)c3ccccc3C2=O)cc1	77.0*	0.9	12.6	0.2	0.235
COc1ccc(C(=O)NCc2nnc(SCC(=O)N3CCCCC3)o2)cc1OC	22.2	0.7	33.1	0.8	1.44
O=C(Cn1cnc2ccccc2c1=O)Nc1cccc(-c2nnc3n2CCCCC3)c1	49.2	0.4	56.6*	0.5	.
Cc1ccc(N(CC(O)COCc2ccco2)S(=O)(=O)c2ccc(C)cc2)cc1 (centres undefined)	87.8*	0.1	94.4*	0.1	-2.28
CCCC(=O)Nc1ccc(C(=O)/C=C/c2ccc(SC)cc2)cc1	73.4*	0.5	50.3*	0.3	-0.337
O=C(Cc1coc2ccc3ccccc3c12)Nc1nccs1	38.9	0.9	11.3	0.6	-0.737
O=C(COC(=O)c1ccco1)Nc1ccc2c(c1)OCO2	9.1	0.7	33.7	0.9	0.0082
O=C(NCc1ccc2c(c1)OCO2)C1CC(=O)N(CCc2ccccc2)C1 (centres undefined)	76.9*	0.9	12.2	0.2	0.102
COCC(=O)Nc1ccccc1NC(C)=O	-2.7	1	1.5	1	-0.783
COc1ccc(NC(=O)C2CCCCN2CC(=O)OCc2ccccc2)cc1OC (centres undefined)	62.5*	0.3	66.6*	0.4	-0.666
Cc1snc(S(=O)(=O)Cc2c(Cl)cccc2Cl)c1C#N	28.7	0.3	67.3*	0.7	1.56
O=C(O)CCCNS(=O)(=O)c1ccc(Br)s1	10.1	0.9	6.6	0.9	0.126
CCOC(=O)C(C)Sc1nnc2n1C(C)(C)Cc1ccccc1-2 (centres undefined)	.	.	.	.	1.58
Cc1ccc(Cn2nc(C)c3cc(C(=O)OCC(N)=O)sc32)cc1	31.3	1	0.1	0.7	-1.08
O=C(Nc1ccccc1)c1ccccc1NC(=O)C1CCCCC1	34.4	0.8	19.7	0.7	0.304
CC(=O)C1=C(C)N(CC2CC2)C(=O)N[C@H]1c1ccc(Br)cc1	.	.	.	.	-0.399
COC(=O)c1c(NC(=O)CSc2nnnn2C)sc(C)c1C	65.7*	0.3	65.1*	0.3	0.518
O=S(=O)(N/N=C/c1ccc2c(c1)OCCO2)c1ccc(Cl)cc1	70.8*	0.7	32.1	0.3	-1.51
CCOC(=O)c1oc2cccc(O)c2c1CN1CCOCC1	36.8	0.4	60.3*	0.6	0.38
CCN(CCCNC(=O)CCn1c(=O)[nH]c2ccccc2c1=O)c1ccccc1	24.6	0.4	62.4*	0.8	-3.23
O=C(Nc1cccc(Cl)c1)C1CCCN(S(=O)(=O)c2cnc[nH]2)C1 (centres undefined)	95.6*	0	95.2*	0	-0.0685
COc1ccc(C)cc1NC(=O)CN1CCN(S(=O)(=O)c2ccc(Cl)cc2)CC1	64.7*	0.3	65.8*	0.4	0.215

From PubChem BioAssay
